# Peg3 prom inh: reduces Peg3 promoter-driven luciferase expression in HeLa | inhibition, % at 20 µM | HeLa PEG-Prom luciferase reporter, luminescence, overnight | 1.7% of 360,000 active;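 active = inhibition of at least 50% at 20 µM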
# TWEAK Fn14 block: blocks TWEAK-Fn14 interaction in a reporter cell assay. TWEAK-stimulated Fn14 reporter cells, luciferase luminescence, 8 h. inhibition, % at 10 µM. 2% of 360,000 active; in the data active = inhibition above about 50%
# CF NFkB inh: inhibitors of cystic fibrosis induced NF-kB; KKLEB NF-kB-GFP reporter, PAF-induced, GFP fluorescence overnight; inhibition, % at 5 µM; 0.86% of 360,000 active;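 active = at least 50% inhibition at 5 µM, scaled per plate between neutral and stimulator controls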;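 note: PAF is a Pseudomonas aeruginosa culture filtrate used as stimulus; plate controls were PAF-stimulated DMSO wells for no effect and unstimulated DMSO wells for full effect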
# KKLEB cytotox: CF airway cell cytotoxicity counter-screen. activity change (cytotoxicity), % at 5 µM. 0.36% of 360,000 active. KKLEB CF airway cells viability, ATPlite luminescence, overnight; active compounds read low; cells stimulated with P. aeruginosa culture filtrate;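 active = corrected activity change at or below -50% at 5 µM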
# TROY NFkB inh: inhibitors of TROY-dependent NF-kB signaling; Q293 LMP1-TROYcd NF-kB luciferase reporter, 4 h; inhibition, % at 10 µM; 0.98% of 360,000 active; AID 1347056;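 active = compounds whose plate-normalised and pattern-corrected inhibition of the luciferase reporter signal at the single screening dose is 50% or more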
# HIF-2a inh: blocks HIF-2a reporter activity | 786-0 RCC cells HIF-2a reporter, luciferase luminescence, overnight | AID 624352 | inhibition, % at 18.8 µM | 0.72% of 360,000 active;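 active = inhibition of the luminescence signal of 40% or more relative to plate controls, in a single-dose primary screen at 18.75 µM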
# * = called active by the depositor; . = no result given. Compounds with a hit are over-represented: about 4% of the library has one in this group of screens.
SMILES,Peg3 prom inh,TWEAK Fn14 block,CF NFkB inh,KKLEB cytotox,TROY NFkB inh,HIF-2a inh
COc1cccc2c1C(=O)c1c(O)c3c(c(O)c1C2=O)C[C@@](O)(C(=O)CO)C[C@@H]3O[C@H]1C[C@H](N)[C@H](O)[C@H](C)O1,95*,87*,83*,-52*,5,19
COc1ccc(-c2cc(=Nc3ccc(C(=O)O)cc3)c3cc(C)ccc3o2)cc1,-357,72*,-32,-16,-17,-218
COC(=O)c1ccc(COc2ccc(/C=C(\C#N)c3nc4ccccc4[nH]3)cc2OC)o1,10,60*,-5,-12,5,0
CCOc1ccccc1N1CCN(C(=O)c2ccc(Cl)c(S(=O)(=O)N3CCCCC3)c2)CC1,26,42,32,-13,53*,14
CN=C1N(C)C[C@@H]2[C@@H]3C(=O)N(C)C(=O)[C@@H]3[C@](Cc3ccccc3)(C(=O)OC)N12,-4,5,12,-3,-5,9
C=CCn1c(C)cc(C(=O)COC(=O)CNC(=O)c2ccccc2)c1C,-7,89*,6,-3,85*,-23
Cc1ccc(/C=N/NC(=O)c2n[nH]c3c2CCCC3)cc1,-240,-9,49,-11,-18,-217
N#CC1=C(SCC(=O)Nc2ccc(C(=O)O)cc2)NC(=O)CC1c1ccco1 (stereo not drawn),5,98*,0,-4,-2,9
CCN1CCN(c2cc(C)c3cc(NC(=S)N4CCN(c5ccc(F)cc5)CC4)ccc3n2)CC1,88*,-4,20,-9,26,16
N#C/C(=C\c1ccc(O)c(O)c1)C(=O)c1ccc(O)c(O)c1,2,63*,-4,7,16,3
Cc1coc2c(C)c3oc(=O)cc(-c4ccccc4)c3cc12,74*,-26,-3,-6,22,6
Cc1cc(C)c(S(C)(=O)=O)c(Oc2ccccc2C)n1,10,5,12,0,12,10
CCOC(=O)[C@]12CCC=C1N(CCC1=CCCCC1)C(=O)[C@H](CC(=O)NCc1cccc3ccccc13)C2,.,1,.,.,-14,3
C=CCNC(=O)/C(C#N)=C\c1cc(Cl)c(O)c(OCC)c1,-1,1,-28,1,-4,8
COc1ccc(-c2cc3nc(C)c(CCC(=O)NCc4ccc(F)cc4)c(C)n3n2)c(OC)c1,-7,11,4,-14,-1,16
C=C1C(=O)OC2C1C(OC(=O)C(C)=CC)CC(=C)C1C(O)C3OC3(C)C21O (stereo not drawn),26,7,22,-16,12,22
O=C(CN(C(=O)c1ccc(Cl)cc1)C1CCCCC1)Nc1ccc(Cl)c([N+](=O)[O-])c1,24,51*,30,-7,35,-3
C[C@H](CO)N1C[C@H](C)[C@@H](CN(C)C(=O)c2ccc3c(c2)OCO3)Oc2cc(/C=C/c3ccccc3)ccc2S1(=O)=O,62*,-15,7,8,3,-8
O=C(O)c1ccc(-c2ccc(-c3ccccc3)cc2)s1,85*,43,2,-3,-28,70*
CN(CCN1CCOCC1)C(=O)C1CCC(=O)N(Cc2ccc(Cl)cc2)C1 (stereo not drawn),-11,5,4,5,6,-4
CCCC(=O)N1CCN(c2ccc(NC(=O)c3cc4ccccc4o3)cc2Cl)CC1,104*,95*,-2,-11,81*,-65
COc1ccc(N(C)S(=O)(=O)c2cccc(C(=O)NC3CCCCC3C)c2)cc1 (stereo not drawn),102*,1,7,-13,-17,17
CCOc1cc(N2CCOCC2)c(OCC)cc1NC(=O)c1cccc(S(=O)(=O)N2CCOCC2)c1,1,-5,-1,1,-12,1
CC(=O)N1C[C@H]2CON(C)[C@H]2C[C@H]1c1ccccc1,-9,-2,-19,8,1,2
CC(CN1CCN(CCOCCO)CC1)CN1c2ccccc2Sc2ccc(Cl)cc21 (stereo not drawn),101*,-26,23,-6,16,-35
SMILES,Peg3 prom inh,TWEAK Fn14 block,CF NFkB inh,KKLEB cytotox,TROY NFkB inh,HIF-2a inh
CC(=O)OC[C@@H]1CN(Cc2ccccc2)C[C@H](n2cnc3c(N(C)C(C)C)ncnc32)O1,0,11,8,15,7,1
CCC(C)(C)NC(=O)C(c1ccc(OC)cc1)N(C(=O)CCC(=O)Nc1cc(C)on1)c1ccc(OC)c(OC)c1 (stereo not drawn),5,22,-1,-2,-7,5
CN(C)S(=O)(=O)c1ccc(Nc2nc(C3CC3)nc3c2nnn3Cc2ccccc2Cl)cc1,40,87*,27,-10,49,28
O=C(Nc1ccc(Cn2ccnc2)cc1)c1cccc(C(F)(F)F)c1,-15,-12,1,1,-13,-52
COc1ccc(CCNC(=O)C(=O)NCC2CCCN2S(=O)(=O)c2ccccc2)cc1 (stereo not drawn),39,-18,-4,1,51*,9
N#Cc1cccc(C(=O)C(=O)N2CCCN(Cc3ccc(F)cc3)CC2)c1,.,.,.,.,.,4
CC(C)(C)OC(=O)[C@H](Cc1ccccc1)NC(=O)c1nc[nH]c1C(=O)N[C@@H](CCCCN)C(=O)OC(C)(C)C,103*,11,20,-8,6,5
COC(=O)CCCC(=O)N1CCC(CO)(CCc2ccccc2)CC1,-9,3,-3,-5,-30,-2
O=C(Nc1ccccc1)c1cc2ccccc2o1,-107,49,2,-2,-10,-68
COc1ccccc1C(=O)NC(=S)NNC(=O)c1sc2ccccc2c1Cl,0,-7,36,-44,-10,-16
CC(=O)N1CCc2c(sc(NC(=O)c3ccc([N+](=O)[O-])o3)c2C#N)C1,109*,-1,98*,-64*,-28,-11
COc1cccc(C(=O)O/N=C(\N)c2ccncc2)c1OC,-130,-25,-5,11,-72,-119
CC(=O)Oc1ccccc1C(=O)Nc1ccccc1,-159,-16,-1,7,-71,-183
O=C(NCc1ccc(F)cc1)c1cc(C(=O)C2CC2)c[nH]1,8,-7,8,-15,-23,8
CC(OC(=O)CCC(=O)N1CCN(S(=O)(=O)c2ccc3ccccc3c2)CC1)C(=O)NC(N)=O (stereo not drawn),-3,1,6,-1,-61,5
Nc1c(C(=O)NC2CC2)c2nc3ccccc3nc2n1-c1ccc2c(c1)OCO2,35,-5,2,-9,0,0
Cc1sc2ncnc(N3CCC(C(=O)N(C)CC(=O)Nc4ccccc4Br)CC3)c2c1C,44,51*,32,-11,30,24
Cc1cc(C(=O)N/N=C/c2ccc3c(c2)OCO3)c(C)o1,-154,-39,-1,0,-48,-238
O=C(Cc1ccsc1)NCC(=O)Nc1ccccc1Br,8,8,22,8,-5,7

# Screening results: PubChem BioAssay, Sanford-Burnham Center for Chemical Genomics
